# From PubChem BioAssay AID1159580 (chemical genetic matrix, 2015)
# Values joined by “and” are separate entries in the source; they are usually repeats but may differ in a detail not shown here. Equal entries are not always repeated. Out of some 5,500 compounds screened, about 2,000 (36%) were called active. Another 18% or so got no clear call; they are omitted. The list shows a part of the results. A number with no mark means an inactive call. No stated cut-off is given here; in the data, active means normalized growth mostly below about 0.91 (no sharp cut-off); inconclusive means no clear call, values can overlap the other calls; inactive means mostly above about 0.92.
# Assay: chemical genetic growth profiling, strain panel (AID 1159580);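 further: tested at 20 µM; growth read once vehicle control cultures reached saturation at 30 °C; 1 = growth at the plate median or of vehicle wells; lower values mean less growth of the strain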
# Conditions: S. cerevisiae deletion strains, growth OD
smiles,measurement,setting,value
COc1c2occc2c(OC)c2c(=O)cc(C)oc12,normalized growth,"locus YAL021C, strain ccr4, active compounds read low",0.992
same,normalized growth,"locus YAL026C, strain drs2, active compounds read low",0.985
same,normalized growth,"locus YAL030W, strain snc1, active compounds read low",0.992
same,normalized growth,"locus YBL061C, strain skt5, active compounds read low",0.992
same,normalized growth,"locus YBR009C, strain hhf1, active compounds read low",0.963
same,normalized growth,"locus YBR021W, strain FUR4, active compounds read low",0.958
same,normalized growth,"locus YBR023C, strain chs3, active compounds read low",0.97
same,normalized growth,"locus YBR171W, strain sec66, active compounds read low",0.987
same,normalized growth,"locus YBR229C, strain ROT2, active compounds read low",1.01
same,normalized growth,"locus YBR231C, strain swc5, active compounds read low",0.944
same,normalized growth,"locus YBR279W, strain paf1, active compounds read low",0.978
same,normalized growth,"locus YCL011C, strain gbp2, active compounds read low",0.967
same,normalized growth,"locus YCL016C, strain dcc1, active compounds read low",0.986
same,normalized growth,"locus YCL029C, strain bik1, active compounds read low",0.998
same,normalized growth,"locus YCL061C, strain MRC1, active compounds read low",0.995
same,normalized growth,"locus YCL069W, strain vba3, active compounds read low",0.977
same,normalized growth,"locus YCR088W, strain abp1, active compounds read low",0.991
same,normalized growth,"locus YDL005C, strain med2, active compounds read low",0.989
same,normalized growth,"locus YDL035C, strain GPR1, active compounds read low",1.05
same,normalized growth,"locus YDL040C, strain nat1, active compounds read low",0.992
same,normalized growth,"locus YDL074C, strain BRE1, active compounds read low",1.06
same,normalized growth,"locus YDL101C, strain DUN1, active compounds read low",1.02
same,normalized growth,"locus YDL134C, strain PPH21, active compounds read low",1.05
same,normalized growth,"locus YDL185W, strain tfp1, active compounds read low",1.01
same,normalized growth,"locus YDL192W, strain arf1, active compounds read low",1.01
same,normalized growth,"locus YDR001C, strain nth1, active compounds read low",0.991
same,normalized growth,"locus YDR069C, strain doa4, active compounds read low",0.985
same,normalized growth,"locus YDR101C, strain arx1, active compounds read low",0.988
same,normalized growth,"locus YDR137W, strain rgp1, active compounds read low",1.01
same,normalized growth,"locus YDR159W, strain sac3, active compounds read low",0.97
same,normalized growth,"locus YDR162C, strain NBP2, active compounds read low",1.02
same,normalized growth,"locus YDR195W, strain ref2",1.14
same,normalized growth,"locus YDR297W, strain sur2, active compounds read low",0.979
same,normalized growth,"locus YDR318W, strain mcm21, active compounds read low",1.01
same,normalized growth,"locus YDR334W, strain swr1, active compounds read low",0.994
same,normalized growth,"locus YDR335W, strain msn5, active compounds read low",0.987
same,normalized growth,"locus YDR388W, active compounds read low",1
same,normalized growth,"locus YDR392W, strain spt3, active compounds read low",0.734 (active)
same,normalized growth,"locus YDR502C, strain sam2, active compounds read low",1.01
same,normalized growth,"locus YEL003W, strain gim4, active compounds read low",0.938
same,normalized growth,"locus YEL037C, strain rad23, active compounds read low",0.99
same,normalized growth,"locus YEL061C, strain CIN8 (second series), active compounds read low",0.981
same,normalized growth,"locus YER015W, strain faa2, active compounds read low",0.977
same,normalized growth,"locus YER016W, strain bim1, active compounds read low",0.994
same,normalized growth,"locus YER110C, active compounds read low",1
same,normalized growth,"locus YER111C, strain swi4, active compounds read low",1
same,normalized growth,"locus YER155C, strain BEM2 (second series), active compounds read low",0.881
same,normalized growth,"locus YER155C, strain BEM2, active compounds read low",1
same,normalized growth,"locus YER167W, strain BCK2, active compounds read low",1.01
same,normalized growth,"locus YFR010W, strain ubp6, active compounds read low",0.986
same,normalized growth,"locus YGL078C, strain dbp3, active compounds read low",1.01
same,normalized growth,"locus YGL086W, strain mad1, active compounds read low",1
same,normalized growth,"locus YGL167C, strain pmr1, active compounds read low",0.997
same,normalized growth,"locus YGL173C, strain kem1, active compounds read low",0.977
same,normalized growth,"locus YGL227W, strain vid30, active compounds read low",0.99
same,normalized growth,"locus YGL240W, strain doc1, active compounds read low",0.955
same,normalized growth,"locus YGL248W, strain PDE1, active compounds read low",1.04
same,normalized growth,"locus YGL253W, strain hxk2, active compounds read low",0.958
same,normalized growth,"locus YGR135W, strain pre9, active compounds read low",1
same,normalized growth,"locus YGR252W, strain gcn5, active compounds read low",0.965
same,normalized growth,"locus YHR013C, strain ard1, active compounds read low",0.975
same,normalized growth,"locus YHR027C, strain rpn1, active compounds read low",0.987
same,normalized growth,"locus YHR030C, strain SLT2, active compounds read low",1.02 and 0.987
same,normalized growth,"locus YHR079C, strain IRE1 (second series), active compounds read low",1
same,normalized growth,"locus YHR079C, strain IRE1, active compounds read low",0.996
same,normalized growth,"locus YHR094C, strain hxt1, active compounds read low",1.01
same,normalized growth,"locus YHR129C, strain ARP1, active compounds read low",1.01
same,normalized growth,"locus YHR142W, strain chs7, active compounds read low",0.949
same,normalized growth,"locus YHR200W, strain rpn10, active compounds read low",1.04
same,normalized growth,"locus YIL066C, strain RNR3, active compounds read low",1.02
same,normalized growth,"locus YIL073C, strain SPO22, active compounds read low",1.13
same,normalized growth,"locus YIL125W, strain kgd1, active compounds read low",1.02
same,normalized growth,"locus YIR030C, strain dcg1, active compounds read low",1.01
same,normalized growth,"locus YJL092W, strain hpr5, active compounds read low",0.996
same,normalized growth,"locus YJL095W, strain BCK1 (second series), active compounds read low",0.993
same,normalized growth,"locus YJL095W, strain BCK1, active compounds read low",1.03 and 1
same,normalized growth,"locus YJL115W, strain asf1, active compounds read low",0.996
same,normalized growth,"locus YJL129C, strain trk1, active compounds read low",1.01
same,normalized growth,"locus YJL134W, strain LCB3, active compounds read low",1.01
same,normalized growth,"locus YJL154C, strain vps35, active compounds read low",0.995
same,normalized growth,"locus YJL164C, strain tpk1, active compounds read low",0.965
same,normalized growth,"locus YJL166W, strain qcr8, active compounds read low",0.945
same,normalized growth,"locus YJL168C, strain set2, active compounds read low",1.01
same,normalized growth,"locus YJL187C, strain SWE1 (second series), active compounds read low",1.02
same,normalized growth,"locus YJL187C, strain SWE1, active compounds read low",0.99
same,normalized growth,"locus YJR043C, strain POL32, active compounds read low",1.03
same,normalized growth,"locus YJR066W, strain TOR1, active compounds read low",0.931
same,normalized growth,"locus YJR075W, strain HOC1, active compounds read low",1.03
same,normalized growth,"locus YKL009W, strain mrt4, active compounds read low",0.991
same,normalized growth,"locus YKL068W, active compounds read low",1.01
same,normalized growth,"locus YKL085W, strain MDH1 (second series), active compounds read low",1.01
same,normalized growth,"locus YKL085W, strain MDH1, active compounds read low",1.01
same,normalized growth,"locus YKL160W, strain elf1, active compounds read low",0.963
same,normalized growth,"locus YKR001C, strain vps1, active compounds read low",1.02
same,normalized growth,"locus YKR026C, strain gcn3, active compounds read low",0.995
same,normalized growth,"locus YKR091W, strain srl3, active compounds read low",0.998
same,normalized growth,"locus YLL001W, strain dnm1, active compounds read low",0.949
same,normalized growth,"locus YLL026W, active compounds read low",0.999
same,normalized growth,"locus YLL041C, strain sdh2, active compounds read low",0.998
same,normalized growth,"locus YLR027C, strain aat2, active compounds read low",0.99
same,normalized growth,"locus YLR039C, strain RIC1, active compounds read low",1.18
same,normalized growth,"locus YLR058C, strain SHM2, active compounds read low",1.01
same,normalized growth,"locus YLR102C, strain apc9, active compounds read low",1.01
same,normalized growth,"locus YLR113W, strain HOG1, active compounds read low",1.07
same,normalized growth,"locus YLR221C, strain rsa3, active compounds read low",0.963
same,normalized growth,"locus YLR258W, strain gsy2, active compounds read low",0.943
same,normalized growth,"locus YLR262C, strain YPT6 (second series), active compounds read low",0.985
same,normalized growth,"locus YLR268W, strain sec22, active compounds read low",0.999
same,normalized growth,"locus YLR320W, strain mms22, active compounds read low",0.941
same,normalized growth,"locus YLR342W, strain FKS1, active compounds read low",0.994
same,normalized growth,"locus YLR357W, strain rsc2, active compounds read low",1.01
same,normalized growth,"locus YLR370C, strain arc18, active compounds read low",0.996
same,normalized growth,"locus YLR371W, strain rom2, active compounds read low",1.02
same,normalized growth,"locus YLR384C, strain iki3, active compounds read low",0.986
same,normalized growth,"locus YLR418C, strain cdc73, active compounds read low",1.04
same,normalized growth,"locus YML016C, strain PPZ1, active compounds read low",1.01
same,normalized growth,"locus YML032C, strain rad52, active compounds read low",1
same,normalized growth,"locus YML120C, strain ndi1, active compounds read low",0.972
same,normalized growth,"locus YML124C, strain tub3, active compounds read low",0.999
same,normalized growth,"locus YMR058W, strain fet3, active compounds read low",0.975
same,normalized growth,"locus YMR078C, strain ctf18, active compounds read low",1.02
same,normalized growth,"locus YMR125W, strain sto1, active compounds read low",1.04
same,normalized growth,"locus YMR129W, active compounds read low",1
same,normalized growth,"locus YMR205C, strain PFK2, active compounds read low",0.985
same,normalized growth,"locus YMR223W, strain ubp8, active compounds read low",0.992
same,normalized growth,"locus YMR231W, strain pep5, active compounds read low",0.999
same,normalized growth,"locus YMR307W, strain GAS1, active compounds read low",1.17
same,normalized growth,"locus YNL067W, strain RPL9B, active compounds read low",0.986
same,normalized growth,"locus YNL071W, strain lat1, active compounds read low",0.912 (active)
same,normalized growth,"locus YNL128W, strain TEP1, active compounds read low",1.02
same,normalized growth,"locus YNL153C, strain GIM3, active compounds read low",1
same,normalized growth,"locus YNL183C, strain NPR1, active compounds read low",0.949
same,normalized growth,"locus YNL209W, strain ssb2, active compounds read low",0.977
same,normalized growth,"locus YNL233W, strain BNI4, active compounds read low",1.03
same,normalized growth,"locus YNL248C, strain rpa49, active compounds read low",0.989
same,normalized growth,"locus YNL250W, strain rad50, active compounds read low",1.05
same,normalized growth,"locus YNL271C, strain bni1, active compounds read low",1.01
same,normalized growth,"locus YNL298W, strain CLA4, active compounds read low",1.02
same,normalized growth,"locus YNL307C, strain MCK1, active compounds read low",1
same,normalized growth,"locus YNL322C, strain KRE1 (second series), active compounds read low",0.998
same,normalized growth,"locus YNR049C, strain mso1, active compounds read low",1
same,normalized growth,"locus YNR052C, strain pop2, active compounds read low",1.01
same,normalized growth,"locus YOL012C, strain htz1",1.05
same,normalized growth,"locus YOL147C, strain pex11, active compounds read low",1.01
same,normalized growth,"locus YOR001W, strain rrp6, active compounds read low",0.946
same,normalized growth,"locus YOR061W, strain CKA2, active compounds read low",1.02
same,normalized growth,"locus YOR069W, strain VPS5, active compounds read low",1
same,normalized growth,"locus YOR070C, strain gyp1, active compounds read low",0.988
same,normalized growth,"locus YOR080W, strain dia2, active compounds read low",0.987
same,normalized growth,"locus YOR083W, strain WHI5, active compounds read low",0.942
same,normalized growth,"locus YOR106W, strain vam3, active compounds read low",0.966
same,normalized growth,"locus YOR136W, strain idh2, active compounds read low",1.02
same,normalized growth,"locus YOR144C, strain elg1, active compounds read low",1.01
same,normalized growth,"locus YOR184W, strain ser1, active compounds read low",1.02
same,normalized growth,"locus YOR231W, strain MKK1, active compounds read low",0.997
same,normalized growth,"locus YOR265W, strain rbl2, active compounds read low",0.989
same,normalized growth,"locus YOR270C, strain vph1, active compounds read low",0.839
same,normalized growth,"locus YOR290C, strain snf2, active compounds read low",0.958
same,normalized growth,"locus YOR316C, strain cot1, active compounds read low",1.03
same,normalized growth,"locus YPL051W, strain arl3, active compounds read low",0.972
same,normalized growth,"locus YPL078C, strain atp4, active compounds read low",0.951
same,normalized growth,"locus YPL106C, strain sse1, active compounds read low",0.961
same,normalized growth,"locus YPL240C, strain hsp82, active compounds read low",0.989
same,normalized growth,"locus YPL241C, strain CIN2, active compounds read low",1.01
same,normalized growth,"locus YPL256C, strain CLN2, active compounds read low",1.03
same,normalized growth,"locus YPR119W, strain clb2, active compounds read low",1.01
same,normalized growth,"locus YPR141C, strain kar3, active compounds read low",1.01
same,normalized growth,"locus YPR163C, strain tif3, active compounds read low",0.992
same,normalized growth,"locus YPR167C, strain met16, active compounds read low",1.02
same,normalized growth,"strain wtn01, active compounds read low",0.999
